SMILES strings stand for the structures. Values without a mark were called inactive.

What all share (assay): log2 ratio of Biotin-Ahx-Ub-VS probe labelling (fragment/DMSO); higher = less target engagement (more negative = stronger competition), active = hit call of the paper (q ≤ 0.05, log2 ratio ≤ -1)
What all share (conditions): compound concentration: 200 uM; treatment time: 3 h

The target of one assay is T1, USP42 (UniProt Q9H9J4).
T1 sequence (whole entry): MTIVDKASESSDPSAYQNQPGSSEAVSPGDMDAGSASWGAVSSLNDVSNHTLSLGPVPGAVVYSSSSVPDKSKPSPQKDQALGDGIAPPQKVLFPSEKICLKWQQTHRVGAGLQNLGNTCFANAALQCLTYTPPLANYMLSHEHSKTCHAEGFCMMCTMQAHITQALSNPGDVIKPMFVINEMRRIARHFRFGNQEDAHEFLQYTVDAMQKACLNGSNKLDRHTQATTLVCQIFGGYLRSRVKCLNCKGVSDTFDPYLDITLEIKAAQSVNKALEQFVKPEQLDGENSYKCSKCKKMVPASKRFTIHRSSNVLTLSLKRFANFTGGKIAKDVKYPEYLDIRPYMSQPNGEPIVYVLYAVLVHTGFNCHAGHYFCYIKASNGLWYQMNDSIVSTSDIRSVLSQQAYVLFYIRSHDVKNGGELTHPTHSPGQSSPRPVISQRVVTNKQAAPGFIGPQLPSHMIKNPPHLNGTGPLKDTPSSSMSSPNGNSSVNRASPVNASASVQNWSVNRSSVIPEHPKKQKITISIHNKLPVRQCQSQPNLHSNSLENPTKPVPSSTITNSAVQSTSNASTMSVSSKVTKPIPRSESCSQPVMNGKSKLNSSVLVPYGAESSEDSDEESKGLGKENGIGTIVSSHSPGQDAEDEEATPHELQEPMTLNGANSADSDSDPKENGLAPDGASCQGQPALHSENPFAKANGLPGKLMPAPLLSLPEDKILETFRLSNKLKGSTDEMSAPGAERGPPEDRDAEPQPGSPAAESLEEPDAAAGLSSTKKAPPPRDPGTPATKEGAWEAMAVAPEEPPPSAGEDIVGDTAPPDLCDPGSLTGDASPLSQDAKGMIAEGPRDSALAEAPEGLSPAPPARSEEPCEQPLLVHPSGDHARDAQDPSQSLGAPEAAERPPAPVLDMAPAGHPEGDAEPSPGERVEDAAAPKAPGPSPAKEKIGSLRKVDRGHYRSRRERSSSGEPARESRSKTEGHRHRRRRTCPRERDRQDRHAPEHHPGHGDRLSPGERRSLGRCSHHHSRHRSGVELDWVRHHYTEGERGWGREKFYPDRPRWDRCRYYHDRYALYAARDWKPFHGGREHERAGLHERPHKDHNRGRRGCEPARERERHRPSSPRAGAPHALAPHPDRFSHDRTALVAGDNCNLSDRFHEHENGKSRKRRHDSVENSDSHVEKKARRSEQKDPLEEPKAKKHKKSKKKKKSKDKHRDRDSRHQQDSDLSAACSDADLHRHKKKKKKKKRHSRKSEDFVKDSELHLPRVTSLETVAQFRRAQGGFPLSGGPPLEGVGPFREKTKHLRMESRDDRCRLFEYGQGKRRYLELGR
The gist of the method:
(§1)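 Labelled DUBs from HEK293T lysate were NeutrAvidin-enriched, digested with LysC and trypsin, and run by diaPASEF LC-MS/MS. Before that, each 495 µg sample in Tris/CHAPS/IGEPAL buffer with protease inhibitors was treated in triplicate with fragment at 200 µM or vehicle for 3 h, then with Biotin-Ahx-Ub-VS at 0.5 µM final for 1 h. Values are average log2 ratios of fragment over vehicle by unpaired t-test, based on global-median-normalised Spectronaut label-free quantities from proteins with ≥2 unique peptides.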

For the next assay, the target named is USP46 (UniProt P62068). The gist of the method:
as §1

The next assay deals with T2, USP47 (UniProt Q96K76).
T2 sequence (whole entry): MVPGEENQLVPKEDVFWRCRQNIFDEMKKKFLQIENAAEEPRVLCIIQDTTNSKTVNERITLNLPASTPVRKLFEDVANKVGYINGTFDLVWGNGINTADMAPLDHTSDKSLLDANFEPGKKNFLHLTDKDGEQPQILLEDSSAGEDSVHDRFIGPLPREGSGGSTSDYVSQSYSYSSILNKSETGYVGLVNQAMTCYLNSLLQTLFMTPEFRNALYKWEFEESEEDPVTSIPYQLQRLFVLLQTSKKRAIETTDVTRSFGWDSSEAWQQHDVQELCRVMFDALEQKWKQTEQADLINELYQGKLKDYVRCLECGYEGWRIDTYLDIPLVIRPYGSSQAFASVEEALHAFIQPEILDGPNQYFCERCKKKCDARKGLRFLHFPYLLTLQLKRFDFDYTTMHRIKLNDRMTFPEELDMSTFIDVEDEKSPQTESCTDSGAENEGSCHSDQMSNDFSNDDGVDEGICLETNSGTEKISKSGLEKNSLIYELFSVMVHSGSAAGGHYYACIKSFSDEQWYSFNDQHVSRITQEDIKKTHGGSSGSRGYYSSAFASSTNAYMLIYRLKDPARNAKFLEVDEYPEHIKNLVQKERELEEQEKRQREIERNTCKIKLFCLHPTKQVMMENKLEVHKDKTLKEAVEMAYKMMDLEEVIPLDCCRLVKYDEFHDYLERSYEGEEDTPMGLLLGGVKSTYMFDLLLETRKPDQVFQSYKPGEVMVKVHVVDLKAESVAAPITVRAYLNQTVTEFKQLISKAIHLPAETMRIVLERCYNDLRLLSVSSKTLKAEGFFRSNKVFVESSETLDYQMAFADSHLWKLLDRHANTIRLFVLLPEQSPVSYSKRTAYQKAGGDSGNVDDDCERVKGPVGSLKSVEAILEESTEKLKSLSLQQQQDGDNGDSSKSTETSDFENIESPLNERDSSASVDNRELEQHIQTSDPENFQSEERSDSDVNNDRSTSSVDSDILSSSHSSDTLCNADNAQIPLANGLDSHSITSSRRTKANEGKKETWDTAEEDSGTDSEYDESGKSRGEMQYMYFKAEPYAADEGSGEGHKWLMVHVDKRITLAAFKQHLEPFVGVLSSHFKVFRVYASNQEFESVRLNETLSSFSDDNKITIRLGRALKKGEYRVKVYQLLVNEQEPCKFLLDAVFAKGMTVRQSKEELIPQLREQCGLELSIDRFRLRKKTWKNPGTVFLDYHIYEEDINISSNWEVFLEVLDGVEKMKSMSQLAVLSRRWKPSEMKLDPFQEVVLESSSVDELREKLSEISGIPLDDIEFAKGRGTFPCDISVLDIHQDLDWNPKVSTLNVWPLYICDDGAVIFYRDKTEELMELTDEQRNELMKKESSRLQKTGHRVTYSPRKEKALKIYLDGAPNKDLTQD
The gist of the method: as §1

The target of the next assay is T3, USP48 (UniProt Q86UV5).
T3 sequence (whole entry): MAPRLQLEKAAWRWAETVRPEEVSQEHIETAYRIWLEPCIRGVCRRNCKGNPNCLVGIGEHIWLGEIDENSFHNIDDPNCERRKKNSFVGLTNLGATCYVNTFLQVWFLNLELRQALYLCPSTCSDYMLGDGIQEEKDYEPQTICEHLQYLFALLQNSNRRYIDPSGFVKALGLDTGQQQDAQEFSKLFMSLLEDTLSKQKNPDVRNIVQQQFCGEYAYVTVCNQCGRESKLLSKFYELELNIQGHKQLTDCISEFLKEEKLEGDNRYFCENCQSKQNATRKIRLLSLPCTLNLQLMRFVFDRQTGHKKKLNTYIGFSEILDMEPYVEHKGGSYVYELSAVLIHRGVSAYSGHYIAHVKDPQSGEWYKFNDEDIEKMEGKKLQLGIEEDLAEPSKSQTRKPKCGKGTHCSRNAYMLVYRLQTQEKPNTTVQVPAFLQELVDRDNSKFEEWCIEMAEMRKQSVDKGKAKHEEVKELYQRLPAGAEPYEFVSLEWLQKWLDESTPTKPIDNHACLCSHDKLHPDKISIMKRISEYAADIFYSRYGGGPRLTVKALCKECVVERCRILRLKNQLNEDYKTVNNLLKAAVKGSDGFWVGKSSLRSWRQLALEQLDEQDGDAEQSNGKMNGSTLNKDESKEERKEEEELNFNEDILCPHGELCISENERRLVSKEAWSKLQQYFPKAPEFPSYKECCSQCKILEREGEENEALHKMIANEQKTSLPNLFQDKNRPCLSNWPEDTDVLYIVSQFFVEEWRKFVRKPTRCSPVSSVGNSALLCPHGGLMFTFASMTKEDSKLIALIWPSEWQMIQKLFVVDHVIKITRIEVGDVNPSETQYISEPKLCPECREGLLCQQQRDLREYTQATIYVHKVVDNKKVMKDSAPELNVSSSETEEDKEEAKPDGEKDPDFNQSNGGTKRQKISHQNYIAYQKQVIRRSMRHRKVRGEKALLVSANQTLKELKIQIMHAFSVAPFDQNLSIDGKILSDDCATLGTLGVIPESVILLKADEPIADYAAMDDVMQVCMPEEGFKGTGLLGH
Summed up:
as §1

The next assay has as its target T4, USP5 (UniProt P45974).
T4 sequence (whole entry): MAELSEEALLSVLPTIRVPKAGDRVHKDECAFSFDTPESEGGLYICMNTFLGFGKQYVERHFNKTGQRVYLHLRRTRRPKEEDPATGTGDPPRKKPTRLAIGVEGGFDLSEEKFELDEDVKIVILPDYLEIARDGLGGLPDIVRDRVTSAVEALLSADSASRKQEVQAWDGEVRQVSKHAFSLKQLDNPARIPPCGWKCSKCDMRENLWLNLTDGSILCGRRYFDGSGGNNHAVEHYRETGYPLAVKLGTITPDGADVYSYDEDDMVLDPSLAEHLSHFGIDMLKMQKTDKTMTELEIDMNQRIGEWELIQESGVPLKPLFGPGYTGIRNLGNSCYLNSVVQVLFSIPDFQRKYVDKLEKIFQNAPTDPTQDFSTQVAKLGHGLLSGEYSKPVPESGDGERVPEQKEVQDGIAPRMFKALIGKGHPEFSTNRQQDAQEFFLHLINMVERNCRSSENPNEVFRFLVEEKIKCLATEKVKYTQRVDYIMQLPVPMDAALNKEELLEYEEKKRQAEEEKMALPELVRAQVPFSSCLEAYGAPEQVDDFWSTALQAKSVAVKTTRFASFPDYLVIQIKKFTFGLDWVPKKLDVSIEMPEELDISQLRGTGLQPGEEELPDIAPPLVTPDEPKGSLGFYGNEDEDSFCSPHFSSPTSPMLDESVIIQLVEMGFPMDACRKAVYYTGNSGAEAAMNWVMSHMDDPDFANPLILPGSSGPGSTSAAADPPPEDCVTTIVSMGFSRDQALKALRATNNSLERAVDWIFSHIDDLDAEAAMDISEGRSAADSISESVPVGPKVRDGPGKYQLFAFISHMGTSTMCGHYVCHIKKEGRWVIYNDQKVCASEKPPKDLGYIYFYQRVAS
Summed up: as §1

The target of a further assay is USP54 (UniProt Q70EL1). Summed up: as §1
USP54, sequence (Q70EL1 whole entry): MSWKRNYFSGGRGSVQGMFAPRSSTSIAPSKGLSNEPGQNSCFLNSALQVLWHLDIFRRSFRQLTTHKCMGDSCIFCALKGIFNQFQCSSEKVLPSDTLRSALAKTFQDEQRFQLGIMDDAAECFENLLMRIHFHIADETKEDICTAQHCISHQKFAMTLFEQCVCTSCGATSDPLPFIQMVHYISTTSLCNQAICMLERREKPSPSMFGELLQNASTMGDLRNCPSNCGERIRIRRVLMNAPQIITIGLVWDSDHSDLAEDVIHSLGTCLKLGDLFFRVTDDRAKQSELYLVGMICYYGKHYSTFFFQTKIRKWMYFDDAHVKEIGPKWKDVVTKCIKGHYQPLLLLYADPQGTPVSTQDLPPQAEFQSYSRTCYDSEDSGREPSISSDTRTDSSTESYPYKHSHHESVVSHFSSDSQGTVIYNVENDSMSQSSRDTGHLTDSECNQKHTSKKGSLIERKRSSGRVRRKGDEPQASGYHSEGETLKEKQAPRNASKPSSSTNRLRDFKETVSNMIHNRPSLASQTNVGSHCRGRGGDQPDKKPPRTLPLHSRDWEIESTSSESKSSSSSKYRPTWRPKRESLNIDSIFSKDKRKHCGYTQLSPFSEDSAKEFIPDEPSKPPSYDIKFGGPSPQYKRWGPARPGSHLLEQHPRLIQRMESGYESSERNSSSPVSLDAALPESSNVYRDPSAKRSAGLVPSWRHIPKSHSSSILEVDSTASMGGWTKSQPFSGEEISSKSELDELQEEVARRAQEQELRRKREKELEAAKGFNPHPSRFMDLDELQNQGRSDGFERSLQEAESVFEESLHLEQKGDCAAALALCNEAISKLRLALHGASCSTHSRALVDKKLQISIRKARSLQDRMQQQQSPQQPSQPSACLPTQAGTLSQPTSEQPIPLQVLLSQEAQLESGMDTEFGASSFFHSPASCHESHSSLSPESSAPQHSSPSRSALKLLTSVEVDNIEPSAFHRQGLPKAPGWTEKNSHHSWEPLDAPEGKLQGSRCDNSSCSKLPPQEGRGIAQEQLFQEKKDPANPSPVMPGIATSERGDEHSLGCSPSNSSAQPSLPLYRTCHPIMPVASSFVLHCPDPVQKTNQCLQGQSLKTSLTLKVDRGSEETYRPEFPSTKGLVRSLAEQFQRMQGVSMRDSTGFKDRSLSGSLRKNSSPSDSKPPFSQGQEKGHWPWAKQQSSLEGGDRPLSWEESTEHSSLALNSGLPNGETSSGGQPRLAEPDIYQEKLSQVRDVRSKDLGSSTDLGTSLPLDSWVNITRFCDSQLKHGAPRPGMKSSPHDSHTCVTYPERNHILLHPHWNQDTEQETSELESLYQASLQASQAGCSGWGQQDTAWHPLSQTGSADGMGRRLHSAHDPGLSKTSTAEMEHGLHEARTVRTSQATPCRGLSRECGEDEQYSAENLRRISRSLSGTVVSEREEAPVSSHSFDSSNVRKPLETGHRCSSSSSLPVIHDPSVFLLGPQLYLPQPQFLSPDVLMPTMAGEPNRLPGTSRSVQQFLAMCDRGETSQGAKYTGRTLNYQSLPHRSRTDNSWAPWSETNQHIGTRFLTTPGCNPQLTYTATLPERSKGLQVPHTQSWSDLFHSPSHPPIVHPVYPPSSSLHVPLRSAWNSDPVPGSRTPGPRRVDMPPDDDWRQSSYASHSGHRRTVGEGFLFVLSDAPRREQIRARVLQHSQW
Another assay concerns the target USP7 (UniProt Q93009). Summed up:
as §1

The target of the next assay is T5, USP8 (UniProt P40818).
T5 sequence (whole entry): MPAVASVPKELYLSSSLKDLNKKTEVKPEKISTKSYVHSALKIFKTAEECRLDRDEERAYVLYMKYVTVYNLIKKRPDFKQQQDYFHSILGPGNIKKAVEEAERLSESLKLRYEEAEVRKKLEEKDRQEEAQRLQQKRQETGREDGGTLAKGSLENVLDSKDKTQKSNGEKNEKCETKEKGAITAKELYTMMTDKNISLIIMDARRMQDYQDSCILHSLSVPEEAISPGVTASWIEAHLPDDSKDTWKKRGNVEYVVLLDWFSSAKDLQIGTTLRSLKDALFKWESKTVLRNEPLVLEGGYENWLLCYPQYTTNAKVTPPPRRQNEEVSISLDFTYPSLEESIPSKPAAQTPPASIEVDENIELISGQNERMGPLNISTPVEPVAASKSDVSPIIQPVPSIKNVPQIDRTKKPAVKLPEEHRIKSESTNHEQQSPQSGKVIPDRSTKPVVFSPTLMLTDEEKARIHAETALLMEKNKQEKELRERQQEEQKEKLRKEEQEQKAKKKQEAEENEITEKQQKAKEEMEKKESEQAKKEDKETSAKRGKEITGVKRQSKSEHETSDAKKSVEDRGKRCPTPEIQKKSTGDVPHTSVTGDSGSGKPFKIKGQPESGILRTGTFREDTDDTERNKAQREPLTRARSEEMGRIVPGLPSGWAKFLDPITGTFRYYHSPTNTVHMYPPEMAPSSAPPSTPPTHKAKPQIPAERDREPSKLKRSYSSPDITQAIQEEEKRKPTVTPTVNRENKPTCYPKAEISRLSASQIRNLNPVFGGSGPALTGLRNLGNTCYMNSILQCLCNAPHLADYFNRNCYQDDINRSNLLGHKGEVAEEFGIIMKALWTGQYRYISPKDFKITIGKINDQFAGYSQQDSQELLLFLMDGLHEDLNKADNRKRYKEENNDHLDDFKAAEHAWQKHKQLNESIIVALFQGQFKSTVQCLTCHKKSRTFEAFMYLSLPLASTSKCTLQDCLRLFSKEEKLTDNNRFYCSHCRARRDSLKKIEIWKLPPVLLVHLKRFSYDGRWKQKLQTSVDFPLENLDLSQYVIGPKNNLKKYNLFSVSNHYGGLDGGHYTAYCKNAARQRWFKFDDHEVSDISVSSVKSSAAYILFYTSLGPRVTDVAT
Summed up:
as §1

The target in a further assay is USP9X (UniProt Q93008). Summed up:
as §1

The next assay addresses UniProt O00487. Summed up: as §1

USP7, sequence (Q93009 whole entry, looked up): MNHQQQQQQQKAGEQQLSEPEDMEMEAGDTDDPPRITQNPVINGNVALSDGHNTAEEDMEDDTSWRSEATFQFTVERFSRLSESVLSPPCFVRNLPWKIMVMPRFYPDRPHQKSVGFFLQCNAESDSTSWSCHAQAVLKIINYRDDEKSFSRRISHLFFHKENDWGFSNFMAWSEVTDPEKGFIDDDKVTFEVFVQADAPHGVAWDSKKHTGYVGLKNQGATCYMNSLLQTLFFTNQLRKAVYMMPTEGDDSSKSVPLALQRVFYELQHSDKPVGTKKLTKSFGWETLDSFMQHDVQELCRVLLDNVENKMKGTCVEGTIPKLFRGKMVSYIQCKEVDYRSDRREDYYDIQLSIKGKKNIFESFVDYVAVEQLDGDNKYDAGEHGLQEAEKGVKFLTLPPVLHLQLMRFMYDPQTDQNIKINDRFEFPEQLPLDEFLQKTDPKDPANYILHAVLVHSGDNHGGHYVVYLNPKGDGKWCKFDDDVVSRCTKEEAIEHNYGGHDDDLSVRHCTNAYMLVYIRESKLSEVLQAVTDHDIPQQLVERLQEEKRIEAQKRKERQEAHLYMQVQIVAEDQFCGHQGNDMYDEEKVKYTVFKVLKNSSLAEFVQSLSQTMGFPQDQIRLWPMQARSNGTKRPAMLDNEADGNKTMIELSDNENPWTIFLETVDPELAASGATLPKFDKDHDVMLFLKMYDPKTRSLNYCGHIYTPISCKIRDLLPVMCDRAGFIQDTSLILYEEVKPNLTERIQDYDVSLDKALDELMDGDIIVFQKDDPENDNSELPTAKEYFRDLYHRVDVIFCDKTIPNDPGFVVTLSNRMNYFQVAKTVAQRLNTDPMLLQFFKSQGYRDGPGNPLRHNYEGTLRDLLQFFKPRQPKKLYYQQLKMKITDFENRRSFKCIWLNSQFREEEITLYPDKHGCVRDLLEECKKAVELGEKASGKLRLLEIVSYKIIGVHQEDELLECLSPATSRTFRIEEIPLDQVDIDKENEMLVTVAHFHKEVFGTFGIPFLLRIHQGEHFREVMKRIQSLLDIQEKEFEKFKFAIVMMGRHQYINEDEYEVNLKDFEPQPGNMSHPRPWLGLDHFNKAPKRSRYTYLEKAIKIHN
USP46, sequence (P62068 whole entry): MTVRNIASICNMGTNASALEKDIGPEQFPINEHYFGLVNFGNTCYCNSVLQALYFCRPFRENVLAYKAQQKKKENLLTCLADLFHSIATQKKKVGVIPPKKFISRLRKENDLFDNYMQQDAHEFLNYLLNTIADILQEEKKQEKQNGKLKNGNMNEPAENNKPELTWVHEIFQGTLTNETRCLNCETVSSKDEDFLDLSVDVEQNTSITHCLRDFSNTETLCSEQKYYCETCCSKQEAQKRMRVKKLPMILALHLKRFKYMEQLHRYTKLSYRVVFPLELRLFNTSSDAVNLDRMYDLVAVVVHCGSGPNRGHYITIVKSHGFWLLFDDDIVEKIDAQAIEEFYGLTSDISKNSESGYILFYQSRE
UniProt O00487, sequence (O00487 whole entry): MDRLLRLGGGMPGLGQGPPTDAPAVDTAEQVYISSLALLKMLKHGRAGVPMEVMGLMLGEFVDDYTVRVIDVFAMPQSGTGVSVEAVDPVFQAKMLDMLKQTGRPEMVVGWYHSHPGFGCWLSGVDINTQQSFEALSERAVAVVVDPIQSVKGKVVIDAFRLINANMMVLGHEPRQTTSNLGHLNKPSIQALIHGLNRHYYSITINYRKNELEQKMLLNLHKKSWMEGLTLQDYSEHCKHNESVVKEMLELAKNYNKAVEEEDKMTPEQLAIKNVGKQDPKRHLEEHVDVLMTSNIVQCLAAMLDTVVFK

`O=C(CCl)N1CCOC(c2cccc(F)c2)C1` (stereo not given): the “log2 ratio of Biotin-Ahx-Ub-VS probe labelling” value in the assay with USP42 is -0.424; with USP46, -0.374; in the assay with USP47, -0.467; in the assay with USP48 it was -1.36 (active); with USP5, 0.362; with USP54, 0.45. The “log2 ratio of Biotin-Ahx-Ub-VS probe labelling” value was -0.705 with USP7, -0.461 with USP8, -0.504 with USP9X and 0.15 with UniProt O00487.
